The text below walks through data of PubChem BioAssay.

Test [1] is described as follows: growth inhibition of DIPG glioma cells, dose response, cell-based, SU-DIPG-XIII, MIPE5.0, CellTiter-Glo, qHTS (AID 1347064; cut-off not given, nearly all actives have AC50 up to about 23 µM;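 as to AC50: cells exposed to compound for 48 hours before the viability read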). The settings on record: SU-DIPG-XIII viability, CellTiter-Glo ATP luminescence. In general terms: In ATP-based viability assays light output follows the ATP content of the culture.
A short description of test [2]: viability loss in pontine glioma line – cell-based, SU-DIPG-XXV, MIPE5.0, CellTiter-Glo, qHTS, dose response (AID 1347065).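 Also: cells exposed to compound for 48 hours before ATP readout.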 The note with it: CellTiter-Glo ATP luminescence.
Test [3] is described as follows: JHH-DIPG-1 glioma cell viability, MIPE5.0 library, CellTiter-Glo luminescence, qHTS (AID 1347067).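 Also: cells exposed to compound for 48 hours before readout.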 The note with it: JHH-DIPG-1 glioma viability, CellTiter-Glo ATP luminescence.
A short description of test [4]: SU-DIPG-XXV glioma cell viability, MIPE5.0 library, qHTS (AID 1347068; cut-off not given, nearly all actives have IC50 up to about 30 µM;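 as to IC50: cells exposed to compound for 48 hours before viability readout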). In general terms: qHTS replaces the single test concentration by a dilution series.
Test [5] is described as follows: sensitizers of A549 cells to miR-34 induction, primary screen, imaging, A549 dox-inducible miR-34, nuclei and caspase counts (AID 1347080;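 active = compounds whose cell count with miR-34 switched on is under 0.7 times the count with it off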). The note with it: A549 miR-34 inducible, Hoechst nuclei count, 48 h.
The nature of test [6]: survival rescue of mitochondrial mutant cells in low glucose, primary screen, MELAS cybrids, Rieske KO mouse fibroblasts, CellTiter-Glo (AID 1508586;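 active = mean z-score across replicates of 1.96 or higher in either the MELAS or the Rieske mutant cell line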;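 also: z relative to plate mean and SD of compound and empty wells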).

Usually AC50 stands for the midpoint of the concentration-response curve, whichever way the signal moves. The term IC50 denotes the concentration needed to halve the response being measured.

Records with an inconclusive call do not appear. Calls of active or inactive are those of the source. Unless noted, the limit is not given here; nearly all actives have AC50 up to about 26 µM.

`CC(C)C(N)C(=O)OCC(CO)OCn1cnc2c(=O)[nH]c(N)nc21` (stereo not given): the call in test [1], in test [2], in test [3] and in test [4] was inactive.

For the molecule `O=C(NO)c1cnc(NC2(c3ccccc3)CC2)nc1`, the AC50 in test [1] was 3.32 µM (active); in test [2] it was 2.95 µM (active); in test [3], 2.95 µM (active).

`CCNCCc1ccc(CN(CC)c2cc(OC)ccc2[C@@H]2CCc3cc(O)ccc3C2)cc1`: the half-maximal activity concentration (AC50) is 7.42 µM (active) in test [1], 8.33 µM (active) in test [2] and 5.25 µM (active) in test [3]. In test [4], the IC50 was 3.32 µM (active).

In the case of `CN1C(=O)N[C@H](Cc2c[nH]c3c(Cl)cccc23)C1=O`, the molecule was classed as inactive in test [1], in test [2] and in test [3].

On to `Cc1ccc(-n2c(C)cc(-c3nnc4n3CCCCC4)c2C)cc1`, for which the results for the half-maximal activity concentration (AC50) in test [1], in test [2] and in test [3] were 14.8 µM (active), 20.9 µM (active) and 18.6 µM (active), respectively.

With `COC1(c2sc3c(N4CCOCC4)nc(-c4cnc(N)nc4)nc3c2C)COC1`, the concentration at half-maximal activity (AC50) in test [1] is 0.661 µM (active); in test [2], 0.132 µM (active); in test [3], 0.525 µM (active). The IC50 in test [4] is 1.18 µM (active).

For the molecule `O=C(Cc1cccc(OC(F)(F)F)c1)Nc1ccc(CCCCc2nnc(NC(=O)Cc3ccccn3)s2)nn1`, the AC50 in test [1] was 13.2 µM (active); in test [2], 14.8 µM (active); in test [3], 20.9 µM (active). Also, in test [4], the result was inactive.

Consider `COc1ncc(Nc2ncc([C@H](C)N3CCN(S(C)(=O)=O)CC3)cc2-c2nc(C)nc(N)n2)cc1F`, for which the concentration at half-maximal activity (AC50) was 0.525 µM (active) in test [1], 0.105 µM (active) in test [2] and 1.18 µM (active) in test [3].

Take `Cc1cc(C(=O)Nc2cc(Oc3ccc4nc(NC(=O)C5CC5)cn4n3)ccc2C)n(C)n1`: the values for the AC50 in test [1] and in test [2] were 10.5 µM (active) and 5.9 µM (active), respectively.

Consider `CCCCOC(=O)NS(=O)(=O)c1sc(CC(C)C)cc1-c1ccc(Cn2ccnc2)cc1`, for which the molecule was classed as inactive in test [1] and in test [4]. Further, the AC50 in test [2] and in test [3] was 20.9 µM (active) each time.

As to `CC1(C)CCC2(CC1)N[C@@H](C(=O)N[C@@H]1CC[C@@H](C(N)=O)OC1)[C@H](c1ccnc(Cl)c1F)[C@]21C(=O)Nc2cc(Cl)ccc21`, the results for the AC50 in test [1], in test [2] and in test [3] were 16 µM (active), 16 µM (active) and 20.1 µM (active), respectively. Moreover, the result in test [4] was inactive.

As for `CCS(=O)(=O)Nc1ccc(Oc2ccc(F)cc2F)c(-c2cn(C)c(=O)c3[nH]ccc23)c1`, the half-maximal activity concentration (AC50) in test [1] is 0.105 µM (active); in test [2] it was 2.95 µM (active); in test [3], 4.68 µM (active).

For the molecule `CN(C)C(=O)c1cc2cnc(Nc3ccc(N4CCNCC4)cn3)nc2n1C1CCCC1`, the result in test [1], in test [2], in test [3] and in test [4] was inactive. The fold change was 1 (inactive) in test [5] (stronger effect = lower value, cell number ratio, induced over uninduced) and 0.436 in test [5] (measured here: relative caspase fold change +Dox/-Dox). Moreover, the cell count in test [5] (measured here: total cells with miR-34 induction, stronger effect = lower value) came out at 5240; in test [5] (measured here: total cells without miR-34 induction), 5220. Besides, the z-score was -0.462 (inactive) in test [6] (MELAS cybrid survival, CellTiter-Glo 48 h, stronger effect = higher value) and -0.582 in test [6] (Rieske KO mouse fibroblast survival, CellTiter-Glo 72 h).

For `NC(=S)N/N=C/c1ncccc1N`, the concentration at half-maximal activity (AC50) in test [1] was 11.8 µM (active); in test [2], 16.6 µM (active); in test [3] it was 14.8 µM (active).

For the molecule `N#Cc1ccc(-c2c(-c3ncn[nH]3)sc(N3CCOCC3)c2C#N)c(F)c1`, the AC50 in test [1] is 5.9 µM (active); in test [2], 1.48 µM (active); in test [3], 10.5 µM (active). Moreover, in test [4], the 50% inhibitory concentration (IC50) was 4.68 µM (active).

For `CN(C)N(C)C(=O)[C@@]1(Cc2ccccc2)CCCN(C(=O)[C@@H](Cc2c[nH]c3ccccc23)NC(=O)C(C)(C)N)C1`, the molecule was classed as inactive in test [1], in test [2], in test [3] and in test [4].

As to `O=C1OC(COc2ccccc2[N+](=O)[O-])CC1Cc1ccccc1` (stereo not given), the outcome in test [1], in test [2], in test [3] and in test [4] was inactive.

Turning to `CCN1C(=O)CNc2ncc(-c3ccc(-c4ncn[nH]4)nc3C)nc21`, the AC50 is 4.17 µM (active) in test [1], 1.48 µM (active) in test [2] and 5.9 µM (active) in test [3]. The IC50 in test [4] is 8.33 µM (active).

With `Cc1ccc(NC(=O)[C@H]2CCCN(C(=O)c3c(C)cccc3F)[C@H]2c2ccc(NC3CCCC3)cc2)cc1C(F)(F)F`, the outcome in test [1], in test [2], in test [3] and in test [4] was inactive.

With `CN[C@@H](C)C(=O)N[C@H](C(=O)N1CCC[C@H]1C(=O)Nc1snnc1-c1ccccc1)C1CCCCC1`, the call in test [1], in test [2], in test [3] and in test [4] was inactive.

As to `CC1(C(=O)O)CCC2(C)CCC3(C)C(=CC(=O)C4C5(C)CCC(OC6OC(C(=O)O)C(O)C(O)C6OC6OC(C(=O)O)C(O)C(O)C6O)C(C)(C)C5CCC43C)C2C1` (stereo not given), the outcome in test [1], in test [2], in test [3] and in test [4] was inactive.

As for `CCc1ccc(N(CC(C)C)S(=O)(=O)c2ccc(OCC3CCOCC3)c(CO)c2)cc1`, in test [1], the molecule was classed as inactive. For the same molecule, the AC50 in test [2] is 20.9 µM (active).

Take `OC(c1ccc(-c2ccc(CN3CCN(Cc4ccncc4)CC3)cc2)c(F)c1)(C(F)(F)F)C(F)(F)F`: the molecule was called inactive in test [1], in test [2], in test [3] and in test [4].

Regarding `Cc1c(C(=O)Nc2ccc(Oc3ccnc4[nH]cc(-c5ccccc5)c34)c(F)c2)c(=O)n(-c2ccc(F)cc2)n1C`, the AC50 in test [1] was 16.6 µM (active); in test [2] it was 5.25 µM (active); in test [3] it was 16.6 µM (active).

Take `Cc1c(NC(=O)c2cc(C(N)=O)nc3cc(F)ccc23)c(C(F)(F)F)nn1Cc1ccc(C(C)(C)C)cc1`: the AC50 in test [1] was 26.3 µM (active); in test [2], 20.9 µM (active); in test [3], 23.5 µM (active).

As to `NC(=O)c1cnc(N[C@@H]2CCCC[C@@H]2N)nc1Nc1cccc(-n2nccn2)c1`, the AC50 in test [1] was 7.42 µM (active); in test [2], 5.25 µM (active); in test [3], 23.5 µM (active). For the same molecule, the IC50 in test [4] is 18.6 µM (active).

Turning to `CCS(=O)(=O)N1CCN(c2ccc(Nc3ncc(C(N)=O)c(NC4CC4)n3)cc2)CC1`, the AC50 in test [1] is 16.6 µM (active); in test [2], 11.8 µM (active); in test [3] it was 14.8 µM (active). For the same molecule, the IC50 in test [4] was 23.5 µM (active).

In the case of `Nc1nccc2c1ncn2[C@@H]1C=C(CO)[C@@H](O)[C@H]1O`, the outcome in test [1], in test [2], in test [3] and in test [4] was inactive.

As to `CC(C)n1c(=O)cc(N[C@@H](C)c2ccccc2)[nH]c1=O`, the concentration at half-maximal activity (AC50) in test [1] was 9.34 µM (active); in test [2], 10.5 µM (active); in test [3], 14.8 µM (active). Further, the molecule was called inactive in test [4].

Take `C[C@@H](C(=O)Nc1ccc(Cl)cc1)C1CCC(c2ccnc3ccc(F)cc23)CC1` (stereo not given in full): the result in test [1], in test [2] and in test [3] was inactive.

Turning to `CC1(N)CCN(c2cnc(-c3cccc(Cl)c3Cl)c(N)n2)CC1`, the outcome in test [1], in test [3] and in test [4] was inactive.

`NCc1ccc(OCCCc2sc(-c3ccc4c(c3)/C(=N/Nc3nc5ccccc5s3)CCC4)nc2C(=O)O)cc1`: the molecule was called inactive in test [1], in test [2] and in test [4].

For `CCOCc1nc2c(N)nc3ccccc3c2n1CC(C)(C)O`, the molecule was classed as inactive in test [1], in test [2] and in test [4].

For `Cn1cc(-c2cnc3ccc4ccc(CS(=O)(=O)NCc5ccccn5)cc4c(=O)c3c2)cn1`, the result in test [1], in test [2] and in test [4] was inactive.
